SMILES strings stand for the structures. Activity calls are given as the source filed them. How the source made its calls: active means hit-call score of the fitted dose curve at least 0.9, where 1 is the maximum; inactive means score below 0.9.

This assay is described as follows: ATG_TCF_b_cat_CIS: Attagene CIS-FACTORIAL HepG2 Assay for human T-Cell-Factor with beta-catenin (TCF/b-cat) (AID 2282965). The following applies: HepG2 TCF/beta-catenin cis-reporter transcription, actives raise or lower the signal. Summed up:
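HepG2 cells transiently transfected with multiple cis-promoter-regulated reporter transcription units, so endogenous transcription factor activity is measured. Reporter mRNA read 24 hours after dosing by RT-PCR, fluorescent labelling and capillary electrophoresis; bidirectional fitting against DMSO.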
`CC1(C)O[C@@H]2C[C@H]3[C@@H]4CCC5=CC(=O)C=C[C@]5(C)[C@@]4(F)[C@@H](O)C[C@]3(C)[C@]2(C(=O)CO)O1`: the outcome was inactive.
Still for that read-out and setting: then `CCOc1ccc(N=Nc2ccc(C=Cc3ccc(N=Nc4ccc(OCC)cc4)cc3S(=O)(=O)O)c(S(=O)(=O)O)c2)cc1`, with “inactive”; and `c1ccc(CN(Cc2ccccc2)Cc2ccccc2)cc1`, with “inactive”.
Regarding `CC(=O)CC(=O)Nc1ccccc1`, the compound was called inactive.
Same read-out and setting: then `CCNCCO`, with “inactive”; and `O=CCc1ccccc1`, with “inactive”; and `C=C(C)[C@H]1CC=C(C)C(=O)C1`, with “inactive”.
On the same count and under the same terms, then `CC(C)OCCO`, with “inactive”.
As to `CC(C)CCCCCCc1ccc(OCCOCCO)cc1`, the result was inactive.
`CCc1cc(C(C)(C)C)c(O)c(C(C)(C)C)c1`: the compound was called inactive.
Still for that read-out and setting: then `CC(=O)OCCCc1ccccc1`, with “inactive”.
A word on the AC50: it is the concentration at which the activity in the assay is half-maximal. Consider `Clc1ccc(C(c2ccccc2Cl)C(Cl)Cl)cc1` (stereo not drawn), for which the concentration at half-maximal activity (AC50) was 59.9 µM (active).
Turning to `C=CC(C)(O)CCC=C(C)C` (stereo not drawn), the call was inactive.
The same measure, in the same setting: then `Nc1c(Cl)cc(Cl)cc1[N+](=O)[O-]`, with “inactive”.
Same read-out and setting: then `C[C@H](CCC(=O)NCC(=O)O)[C@H]1CC[C@H]2[C@@H]3[C@H](O)C[C@@H]4C[C@H](O)CC[C@]4(C)[C@H]3C[C@H](O)[C@]12C`, with “inactive”.
The same measure, in the same setting: then `CCCOCCO`, with “inactive”; and `CN(C)C(=S)SC(=S)N(C)C`, with “inactive”; and `Cc1cc(CCC(=O)OCCOCCOCCOC(=O)CCc2cc(C)c(O)c(C(C)(C)C)c2)cc(C(C)(C)C)c1O`, with “inactive”.
On to `CCCCCCCCCCCC(=O)OC[C@@H](O)[C@H]1OC[C@H](O)[C@H]1O`, for which the outcome was inactive.
Same read-out and setting: then `COC(=O)c1ccc(OC)cc1`, with “inactive”; and `COC(C)(C)CCO`, with “inactive”.
`CC(=O)O[C@@H]1CC2CCC1(C)C2(C)C` (stereo partly drawn): the outcome was inactive.
Consider `C[C@H]1O[C@@H](O[C@H]2[C@@H](O)C[C@H](O[C@H]3[C@@H](O)C[C@H](O[C@H]4CC[C@@]5(C)[C@H](CC[C@@H]6[C@@H]5C[C@@H](O)[C@]5(C)[C@@H](C7=CC(=O)OC7)CC[C@]65O)C4)O[C@@H]3C)O[C@@H]2C)C[C@H](O)[C@@H]1O`, for which the concentration at half-maximal activity (AC50) was 1.03 µM (active).
Turning to `CC[N+](C)(CC)CC`, the compound was called inactive.
Still for that read-out and setting: then `COCCOCCOCCO`, with “inactive”.
The same measure, in the same setting: then `COC(C)(C)CCCC(C)CC=O` (stereo not drawn), with “inactive”; and `COc1ccc(COC(C)=O)cc1`, with “inactive”; and `Cc1ccc(S(N)(=O)=O)cc1`, with “inactive”.
Still for that read-out and setting: then `O=C(O)c1cc(C(=O)O)cc([N+](=O)[O-])c1`, with “inactive”.
For `CC(C)Nc1nc(N)nc(Cl)n1`, the compound was called inactive.
On the same count and under the same terms, then `C[C@@H]1CCN(C(=O)[C@H](CCCN=C(N)N)NS(=O)(=O)c2cccc3c2NC[C@H](C)C3)[C@@H](C(=O)O)C1`, with “inactive”.
The same measure, in the same setting: then `CCCCCCCC/C=C\CCCCCCCC(=O)OCC`, with “inactive”.
Turning to `CCOC(=O)COC(=O)c1cc(Oc2ccc(C(F)(F)F)cc2Cl)ccc1[N+](=O)[O-]`, the compound was classed as inactive.
The same measure, in the same setting: then `O=C(O)c1cccnc1C(=O)O`, with “inactive”; and `O=C(Nc1ccc2c(O)c(N=Nc3ccc(N=Nc4ccc(S(=O)(=O)O)cc4)cc3)c(S(=O)(=O)O)cc2c1)c1ccccc1`, with “inactive”; and `Cc1ncc([N+](=O)[O-])n1CCO`, with “inactive”.
In the case of `CCOc1ccc(NC(=O)CC(C)=O)cc1`, the compound was called inactive.
Same read-out and setting: then `CC/C=C\CCOC(=O)CC`, with “inactive”.

The values are drawn from PubChem BioAssay (EPA / NIEHS).
